Laboratory results taken from the supplement of paper PMC8728848.
This excerpt belongs to a sample that is enriched for the strongest signals.

Key:
Experiment in all cases: glycan array binding signal (z-score within array); higher = stronger binding
Conditions in all cases: glycan notation: IUPAC condensed, linker removed
[1] = molecular target: GlcNAc(b1-3)Gal(b1-4)GlcNAc(b1-3)Gal(b1-4)GlcNAc(b1-3)Gal(b1-4)GlcNAc(b1-2)Man(a1-3)[GlcNAc(b1-3)Gal(b1-4)GlcNAc(b1-3)Gal(b1-4)GlcNAc(b1-3)Gal(b1-4)GlcNAc(b1-2)Man(a1-6)]Man(b1-4)GlcNAc(b1-4)[Fuc(a1-6)]GlcNAc
In short: (§1)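 From the Consortium for Functional Glycomics database, 3228 arrays were curated, keeping only those whose protein sequence was available. Binding is given as a within-array Z-score averaged across arrays sharing a protein sequence and across linkers. Negative Z-scores can be read as non-binding.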

[2] = molecular target: GlcNAc(b1-3)Man
In short: as §1

[3] = molecular target: GlcNAc(b1-4)GlcNAc
In short: as §1

[4] = molecular target: Kdn(a2-3)Gal(b1-4)GlcNAc
In short: as §1

[5] = molecular target: Man(a1-2)Man(a1-6)[Man(a1-3)]Man(a1-6)[Man(a1-2)Man(a1-2)Man(a1-3)]Man(b1-4)GlcNAc(b1-4)GlcNAc
In short: as §1

[6] = molecular target: Neu5Ac(a2-3)Gal
In short: as §1

[7] = molecular target: Neu5Ac(a2-3)Gal(b1-3)GalNAc(b1-4)[Neu5Ac(a2-3)]Gal(b1-4)Glc
In short: as §1

[8] = molecular target: Neu5Ac(a2-3)Gal(b1-4)GlcNAc(b1-2)Man
In short: as §1

[9] = molecular target: Neu5Ac(a2-3)Gal(b1-4)GlcNAc(b1-2)Man(a1-3)[Neu5Ac(a2-3)Gal(b1-4)GlcNAc(b1-2)Man(a1-6)]Man(b1-4)GlcNAc(b1-4)[Fuc(a1-6)]GlcNAc
In short: as §1

[10] = molecular target: Neu5Ac(a2-3)Gal(b1-4)GlcNAc(b1-3)Gal(b1-4)GlcNAc(b1-3)Gal(b1-4)GlcNAc(b1-2)Man(a1-3)[Neu5Ac(a2-3)Gal(b1-4)GlcNAc(b1-3)Gal(b1-4)GlcNAc(b1-3)Gal(b1-4)GlcNAc(b1-2)Man(a1-6)]GalNAc
In short: as §1

[11] = molecular target: Neu5Ac(a2-3)GalNAc(b1-4)GlcNAc
In short: as §1

[12] = molecular target: Neu5Ac(a2-6)Gal(b1-4)GlcNAc(b1-2)Man(a1-3)Man(b1-4)GlcNAc(b1-4)GlcNAc
In short: as §1

[13] = molecular target: Neu5Ac(a2-6)Gal(b1-4)GlcNAc(b1-2)Man(a1-3)[Man(a1-6)]Man(b1-4)GlcNAc(b1-4)GlcNAc
In short: as §1

[14] = molecular target: Neu5Ac(a2-8)Neu5Ac(a2-3)[Gal(b1-3)GalNAc(b1-4)]Gal(b1-4)Glc
In short: as §1

[15] = molecular target: Neu5Gc(a2-8)Neu5Gc(a2-6)Gal(b1-4)GlcNAc
In short: as §1

B1: Als3-41 (Candida albicans) (protein)
chain: KTITGVFNSFNSLTWSNAATYNYKGPGTPTWNAVLGWSLDGTSASPGDTFTLNMPCVFKFTTSQTSVDLTAHGVKYATCQFQAGEEFMTFSTLTCTVSNTLTPSIKALGTVTLPLAFNVGGTGSSVDLEDSKCFTAGTNTVTFNDGGKKISINVDFERSNVDPKGYLTDSRVIPSLNKVSTLFVAPQCANGYTSGTMGFANTYGDVQIDCSNIHVGITKGLNDWNYPVSSESFSYTKTCSSNGIFITYKNVPAGYRPFVDAYISATDVNSYTLSYANEYTCAGGYWQRAPFTLRWTGYRNSDAGSNGIVIVATTRTVTDSTTAVTTLPFDPNRDKTKTIEILKPIPTTTITTSYVGVTTSYLTKTAPIGETATVIVD
- glycan array binding signal (z-score) [1]: 1.72
- glycan array binding signal (z-score) [2]: 0.501
- glycan array binding signal (z-score) [3]: 1.79
- glycan array binding signal (z-score) [4]: -0.355
- glycan array binding signal (z-score) [5]: -0.239
- glycan array binding signal (z-score) [6]: -0.322
- glycan array binding signal (z-score) [7]: -0.31
- glycan array binding signal (z-score) [8]: 0.213
- glycan array binding signal (z-score) [9]: -0.35
- glycan array binding signal (z-score) [10]: 6.54
- glycan array binding signal (z-score) [11]: -0.224
- glycan array binding signal (z-score) [12]: -0.296
- glycan array binding signal (z-score) [13]: -0.268
- glycan array binding signal (z-score) [14]: -0.006
- glycan array binding signal (z-score) [15]: -0.217
